Experimental data reported in PubChem BioAssay (EPA / NIEHS).
“And” between values parts separate entries of the source, which are not always exact repeats. Equal entries are not always repeated. Records with an inconclusive call do not appear. Where a structure was tested more than once in an assay, its records may differ in their call. The source made the active and inactive calls. How the source made its calls: active means hit-call score of the fitted dose curve at least 0.9, where 1 is the maximum; inconclusive means response in the unintended direction; inactive means score below 0.9.

Tests used:
[1] = ATG_M_06_XSP2: Attagene TRANS-FACTORIAL Multi-Species (XSP2) HepG2 Assay for M06 Transcription Factor (Internal Marker) (AID 2283811);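 further: hits are increases in signal above the DMSO baseline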
Summary of the method: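 Internal-marker reporter transcript, quantified by RT-PCR, 6-FAM labelling, HpaI digestion and capillary electrophoresis, 24 hours after dosing transfected HepG2 cells with 3 nM 6-alpha-fluorotestosterone and 1.5 nM norgestrel present; DMSO baseline.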

[2] = tested on: turtle Estrogen Receptor (ERa), gene 101933533; assay: ATG_trERa_XSP2: Attagene TRANS-FACTORIAL Multi-Species (XSP2) HepG2 Assay for turtle Estrogen Receptor (ERa) (AID 2283812);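 further: actives raise reporter signal above DMSO so AC50 reflects agonist activity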
Summary of the method: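 Readout is reporter mRNA quantified by RT-PCR with capillary electrophoresis after 24 h compound exposure, increase relative to DMSO. Uses transiently transfected human HepG2 liver cells carrying a chimeric turtle ERa-Gal4 receptor driving GAL4-UAS reporters.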

[3] = target: Estrogen receptor beta (Homo sapiens) (UniProt Q92731); assay: ATG_hERb_XSP2: Attagene TRANS-FACTORIAL Multi-Species (XSP2) HepG2 Assay for human Estrogen Receptor (ERb) (AID 2283813);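 further: actives raise reporter mRNA above DMSO so AC50 reflects agonist induction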
Summary of the method: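 Transient TRANS reporter system in HepG2: after 24 h of chemical, RNA is reverse-transcribed, reporter cDNA amplified, FAM-labelled and sized by capillary electrophoresis. Induction of the human ERb-Gal4 reporter is measured relative to DMSO.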

[4] = target: GAL4 Transcription Factor (Internal Marker), GAL4 (gene 855828) (UniProt P04386); assay: ATG_GAL4_XSP2: Attagene TRANS-FACTORIAL Multi-Species (XSP2) HepG2 Assay for GAL4 Transcription Factor (Internal Marker) (AID 2283814);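 further: GAL4 reporter mRNA background control in MRTU transfected cells not a receptor target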
Summary of the method: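 Background-control readout: gain-of-signal fitted against DMSO. After 24 h exposure of transfected HepG2 (MRTU, GAL4-UAS reporters; 3 nM 6-alpha-fluorotestosterone, 1.5 nM norgestrel present), transcripts quantified by RT-PCR and capillary electrophoresis fluorescence.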

[5] = target: zebrafish Estrogen Receptor (ER1), esr1 (gene 259252) (UniProt P57717); assay: ATG_zfER1_XSP2: Attagene TRANS-FACTORIAL Multi-Species (XSP2) HepG2 Assay for zebrafish Estrogen Receptor (ER1) (AID 2283816)
Summary of the method: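 After 24 h compound exposure, RNA from transfected HepG2 cells was reverse-transcribed and reporter transcripts resolved by capillary electrophoresis. The TRANS format reads exogenous zebrafish ER1-Gal4 chimera activity on GAL4-UAS elements; gain of signal against DMSO.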

[6] = target: chicken Estrogen Receptor (ERa), ESR1 (gene 396099) (UniProt P06212); assay: ATG_chERa_XSP2: Attagene TRANS-FACTORIAL Multi-Species (XSP2) HepG2 Assay for chicken Estrogen Receptor (ERa) (AID 2283817);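 further: actives raise reporter signal above DMSO so AC50 reflects ER activation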
Summary of the method: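 Reporter mRNA induction read by RT-PCR, fluorescent labelling and capillary electrophoresis after 24 h exposure; positive-direction fit against DMSO baseline. HepG2 cells transfected with multiplexed GAL4-UAS units including chicken ERa chimera; medium contained 3 nM 6-alpha-fluorotestosterone plus 1.5 nM norgestrel.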

[7] = tested on: zebrafish Estrogen Receptor (ER2a), gene 317734; assay: ATG_zfER2a_XSP2: Attagene TRANS-FACTORIAL Multi-Species (XSP2) HepG2 Assay for zebrafish Estrogen Receptor (ER2a) (AID 2283818);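 further: hits raise reporter mRNA so AC50 reflects activation of zebrafish ER2a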
Summary of the method: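 Multiplexed trans-reporter readout: RT-PCR then capillary electrophoresis of reporter transcripts after 24 h compound treatment. Human HepG2 carries transfected zebrafish ER2a-Gal4 chimera; 3 nM 6-alpha-fluorotestosterone plus 1.5 nM norgestrel present. Induction scored against DMSO.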

[8] = tested on: frog Estrogen Receptor (ER), gene 398734; assay: ATG_frER1_XSP2: Attagene TRANS-FACTORIAL Multi-Species (XSP2) HepG2 Assay for frog Estrogen Receptor (ER) (AID 2283821);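 further: hits raise reporter mRNA above DMSO baseline so potency means agonist or activator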
Summary of the method: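 HepG2 cells transiently transfected with multiplexed GAL4-UAS reporter units expressing chimeric NR-Gal4 proteins (TRANS format) were dosed for 24 h. Reporter mRNA was quantified by RT-PCR, FAM primer extension, HpaI digestion and capillary electrophoresis; gain of signal relative to DMSO.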

[9] = ATG_M_19_XSP2: Attagene TRANS-FACTORIAL Multi-Species (XSP2) HepG2 Assay for M32 Transcription Factor (Internal Marker) (AID 2283822)
Summary of the method: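 Internal background marker in a multi-species nuclear receptor TRANS panel: transfected HepG2 cells exposed 24 h, with 3 nM 6-alpha-fluorotestosterone and 1.5 nM norgestrel present. Readout is RT-PCR of reporter transcripts resolved by capillary electrophoresis, gain-of-signal versus DMSO.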

[10] = tested on: zebrafish Estrogen Receptor (ER2b), gene 317733; assay: ATG_zfER2b_XSP2: Attagene TRANS-FACTORIAL Multi-Species (XSP2) HepG2 Assay for zebrafish Estrogen Receptor (ER2b) (AID 2283823);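 further: fitted upward as reporter gain over DMSO so potency reflects activation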
Summary of the method: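 In this multiplexed trans-activation format, HepG2 cells expressing exogenous NR-Gal4 fusions drive GAL4-UAS reporters. Exposure lasts 24 h, and reporter mRNA induction is read by RT-PCR with capillary electrophoresis detection.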

[11] = target: Estrogen receptor (Homo sapiens) (UniProt P03372); assay: ATG_hERa_XSP2: Attagene TRANS-FACTORIAL Multi-Species (XSP2) HepG2 Assay for human Estrogen Receptor (ERa) (AID 2283827)
Summary of the method: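 Trans-activation of exogenous human ERa-Gal4 chimera read in HepG2 as reporter transcript after 24 h exposure; medium included 3 nM 6-alpha-fluorotestosterone and 1.5 nM norgestrel. Quantified by RT-PCR with capillary electrophoresis, positive-direction fitting against DMSO.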

[12] = tested on: frog Estrogen Receptor (ER2), gene 100174814; assay: ATG_frER2_XSP2: Attagene TRANS-FACTORIAL Multi-Species (XSP2) HepG2 Assay for frog Estrogen Receptor (ER2) (AID 2283828)
Summary of the method: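 Read-out: reporter transcript levels by RT-PCR with 6-FAM primer extension, HpaI digestion and capillary electrophoresis, scored as induction over DMSO control. Transfected HepG2 carrying Xenopus ER2–GAL4 chimera; compounds incubated 24 h.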

[13] = target: human Thyroid hormone Receptor alpha (TRa), THRA (gene 7067) (UniProt P10827); assay: ATG_hTRa_XSP1: Attagene TRANS-FACTORIAL Multi-Species (XSP1) HepG2 Assay for human Thyroid hormone Receptor alpha (TRa) (AID 2283805)
Summary of the method: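 Reporter transcripts from the human TRa-Gal4 TRANS unit quantified by RT-PCR, fluorescent labeling and capillary electrophoresis after 24 hours of chemical exposure in transfected HepG2 cells; medium contains 3 nM 6-alpha-fluorotestosterone. Positive direction fit against DMSO.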

[14] = tested on: turtle Thyroid Hormone Receptor, alpha (TRa), gene 101949057; assay: ATG_trTRa_XSP1: Attagene TRANS-FACTORIAL Multi-Species (XSP1) HepG2 Assay for turtle Thyroid Hormone Receptor, alpha (TRa) (AID 2283806)
Summary of the method: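 After 24 h chemical exposure, reporter transcripts were measured by RT-PCR with fluorescent primer extension, HpaI digestion and capillary electrophoresis. Cells were transiently transfected HepG2 expressing exogenous NR-Gal4 chimeras; medium contained 3 nM 6-alpha-fluorotestosterone; fitted upward relative to DMSO.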

[15] = target: zebrafish Thyroid Hormone Receptor alpha (TRa), thraa (gene 30670) (UniProt Q98867); assay: ATG_zfTRa_XSP1: Attagene TRANS-FACTORIAL Multi-Species (XSP1) HepG2 Assay for zebrafish Thyroid Hormone Receptor alpha (TRa) (AID 2283807)
Summary of the method: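 Reporter transcripts driven by a chimeric zebrafish TRa–Gal4 protein were measured by RT-PCR with fluorescent labelling and capillary electrophoresis. These came from transiently transfected HepG2 cells after 24 h chemical exposure, with 3 nM 6-alpha-fluorotestosterone added; baseline was DMSO.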

[16] = target: human Thyroid hormone Receptor beta (TRb), THRB (gene 7068) (UniProt P10828); assay: ATG_hTRb_XSP1: Attagene TRANS-FACTORIAL Multi-Species (XSP1) HepG2 Assay for human Thyroid hormone Receptor beta (TRb) (AID 2283808)
Summary of the method: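 Readout is reporter mRNA induction measured by RT-PCR, fluorescent labelling and capillary electrophoresis, fitted upward relative to DMSO. Transiently transfected human HepG2 cells expressing NR-Gal4 chimeras were dosed for 24 h, medium containing 3 nM 6-alpha-fluorotestosterone.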

[17] = target: zebrafish Thyroid Hormone Receptor beta (TRb), thrb (gene 30607) (UniProt Q9PVE4); assay: ATG_zfTRb_XSP1: Attagene TRANS-FACTORIAL Multi-Species (XSP1) HepG2 Assay for zebrafish Thyroid Hormone Receptor beta (TRb) (AID 2283809)
Summary of the method: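 HepG2 cells transiently transfected with multiplexed GAL4-UAS reporter units expressing chimeric zebrafish TRb–Gal4. Dosed 24 h with 3 nM 6-alpha-fluorotestosterone present; reporter mRNA measured by RT-PCR, HpaI digestion and capillary electrophoresis; gain of signal versus DMSO.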

[18] = ATG_XTT_Cytotoxicity_XSP1: Cytotoxicity Assessment in the Attagene TRANS-FACTORIAL Multi-Species (XSP1) HepG2 Assay (AID 2283810)
Summary of the method: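 XTT viability readout taken at 24 hours post-dosing in HepG2 liver cells co-treated with 3 nM 6-alpha-fluorotestosterone. Signal loss relative to DMSO controls reflects cytotoxicity.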

[19] = tested on: chicken Androgen Receptor (AR), gene 422165; assay: ATG_chAR_XSP2: Attagene TRANS-FACTORIAL Multi-Species (XSP2) HepG2 Assay for chicken Androgen Receptor (AR) (AID 2283819);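 further: hits raise reporter mRNA above DMSO so potency is for activation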
Summary of the method: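 Readout is reporter mRNA induction via RT-PCR/capillary electrophoresis after 24 h chemical exposure, positive direction relative to DMSO. Transiently transfected HepG2 express chimeric chicken AR–GAL4; AR stimulated by 3 nM 6-alpha-fluorotestosterone and 1.5 nM norgestrel.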

[20] = tested on: frog Androgen Receptor (AR), gene 399456; assay: ATG_frAR_XSP2: Attagene TRANS-FACTORIAL Multi-Species (XSP2) HepG2 Assay for frog Androgen Receptor (AR) (AID 2283824);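 further: reporter mRNA from GAL4-UAS units driven by Xenopus AR-Gal4 chimera; actives raise reporter signal above DMSO so AC50 reflects agonist-like induction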
Summary of the method: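 Reporter transcript induction, read by RT-PCR with fluorescent capillary electrophoresis, in human liver HepG2 cells carrying an exogenous Xenopus AR-Gal4 fusion and GAL4-driven reporters; chemical exposure 24 hours, activity scored upward against DMSO controls.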

Measured: AC50

Estrogen receptor (Homo sapiens), sequence (P03372 whole entry, looked up, the tested form may be a part): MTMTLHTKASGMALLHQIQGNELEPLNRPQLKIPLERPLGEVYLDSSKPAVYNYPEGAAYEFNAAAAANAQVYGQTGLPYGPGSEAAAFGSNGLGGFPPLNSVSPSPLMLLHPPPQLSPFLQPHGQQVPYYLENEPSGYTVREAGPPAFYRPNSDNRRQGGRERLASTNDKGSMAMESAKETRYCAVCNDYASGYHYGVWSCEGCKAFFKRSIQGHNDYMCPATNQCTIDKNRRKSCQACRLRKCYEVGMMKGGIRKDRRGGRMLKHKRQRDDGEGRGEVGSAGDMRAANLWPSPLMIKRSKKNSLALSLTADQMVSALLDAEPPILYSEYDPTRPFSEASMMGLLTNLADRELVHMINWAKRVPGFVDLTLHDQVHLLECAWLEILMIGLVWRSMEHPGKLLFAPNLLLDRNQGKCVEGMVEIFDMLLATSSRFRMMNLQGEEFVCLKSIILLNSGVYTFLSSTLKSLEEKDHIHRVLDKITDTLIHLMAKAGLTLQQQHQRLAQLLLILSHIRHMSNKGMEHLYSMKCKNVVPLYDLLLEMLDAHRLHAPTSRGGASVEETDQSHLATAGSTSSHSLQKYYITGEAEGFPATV
chicken Estrogen Receptor (ERa), ESR1 (gene 396099), sequence (P06212 whole entry, looked up, the tested form may be a part): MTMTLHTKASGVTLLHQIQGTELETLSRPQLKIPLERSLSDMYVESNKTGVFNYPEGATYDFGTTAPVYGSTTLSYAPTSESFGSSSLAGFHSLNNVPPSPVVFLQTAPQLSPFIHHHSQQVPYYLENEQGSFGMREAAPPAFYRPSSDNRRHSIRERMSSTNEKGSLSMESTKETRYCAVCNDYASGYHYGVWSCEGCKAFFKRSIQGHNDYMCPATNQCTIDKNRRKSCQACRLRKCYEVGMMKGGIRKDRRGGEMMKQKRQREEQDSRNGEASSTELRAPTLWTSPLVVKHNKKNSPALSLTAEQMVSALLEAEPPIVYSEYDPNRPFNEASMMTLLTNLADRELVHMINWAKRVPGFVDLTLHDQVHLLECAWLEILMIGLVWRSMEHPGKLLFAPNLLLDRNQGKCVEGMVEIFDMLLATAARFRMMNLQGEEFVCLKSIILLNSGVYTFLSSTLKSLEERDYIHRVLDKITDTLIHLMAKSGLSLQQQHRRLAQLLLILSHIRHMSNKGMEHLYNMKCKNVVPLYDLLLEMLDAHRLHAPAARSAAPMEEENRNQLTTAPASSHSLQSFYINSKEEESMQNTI
Estrogen receptor beta (Homo sapiens), sequence (Q92731 whole entry, looked up, the tested form may be a part): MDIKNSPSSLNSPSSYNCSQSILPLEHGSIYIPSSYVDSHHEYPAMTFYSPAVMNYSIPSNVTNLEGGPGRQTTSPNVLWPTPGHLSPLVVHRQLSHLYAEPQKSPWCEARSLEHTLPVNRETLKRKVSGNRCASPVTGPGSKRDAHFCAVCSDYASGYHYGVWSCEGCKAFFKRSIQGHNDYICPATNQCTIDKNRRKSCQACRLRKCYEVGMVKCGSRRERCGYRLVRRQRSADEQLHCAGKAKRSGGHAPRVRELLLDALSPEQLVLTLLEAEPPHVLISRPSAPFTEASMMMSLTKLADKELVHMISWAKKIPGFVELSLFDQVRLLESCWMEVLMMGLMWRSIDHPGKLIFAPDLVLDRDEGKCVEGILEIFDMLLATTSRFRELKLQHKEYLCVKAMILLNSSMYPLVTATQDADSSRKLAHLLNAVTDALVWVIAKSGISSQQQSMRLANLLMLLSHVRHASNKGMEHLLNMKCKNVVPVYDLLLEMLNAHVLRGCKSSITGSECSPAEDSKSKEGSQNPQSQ
zebrafish Estrogen Receptor (ER1), esr1 (gene 259252), sequence (P57717 whole entry, looked up, the tested form may be a part): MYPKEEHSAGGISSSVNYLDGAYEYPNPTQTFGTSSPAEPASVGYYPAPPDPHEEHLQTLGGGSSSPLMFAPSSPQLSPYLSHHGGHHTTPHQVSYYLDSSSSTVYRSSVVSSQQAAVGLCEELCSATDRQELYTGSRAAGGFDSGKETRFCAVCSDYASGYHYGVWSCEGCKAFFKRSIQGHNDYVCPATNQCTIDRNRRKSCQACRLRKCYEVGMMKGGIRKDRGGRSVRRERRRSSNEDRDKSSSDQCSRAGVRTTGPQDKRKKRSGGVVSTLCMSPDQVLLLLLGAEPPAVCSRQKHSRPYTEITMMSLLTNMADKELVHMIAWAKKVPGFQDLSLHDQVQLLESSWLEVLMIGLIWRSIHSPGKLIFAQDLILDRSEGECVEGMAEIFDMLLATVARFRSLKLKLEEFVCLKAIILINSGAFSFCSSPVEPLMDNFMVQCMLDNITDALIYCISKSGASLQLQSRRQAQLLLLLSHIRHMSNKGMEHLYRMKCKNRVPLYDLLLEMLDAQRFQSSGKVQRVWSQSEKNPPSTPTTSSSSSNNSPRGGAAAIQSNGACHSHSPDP
GAL4 Transcription Factor (Internal Marker), GAL4 (gene 855828), sequence (P04386 whole entry, looked up, the tested form may be a part): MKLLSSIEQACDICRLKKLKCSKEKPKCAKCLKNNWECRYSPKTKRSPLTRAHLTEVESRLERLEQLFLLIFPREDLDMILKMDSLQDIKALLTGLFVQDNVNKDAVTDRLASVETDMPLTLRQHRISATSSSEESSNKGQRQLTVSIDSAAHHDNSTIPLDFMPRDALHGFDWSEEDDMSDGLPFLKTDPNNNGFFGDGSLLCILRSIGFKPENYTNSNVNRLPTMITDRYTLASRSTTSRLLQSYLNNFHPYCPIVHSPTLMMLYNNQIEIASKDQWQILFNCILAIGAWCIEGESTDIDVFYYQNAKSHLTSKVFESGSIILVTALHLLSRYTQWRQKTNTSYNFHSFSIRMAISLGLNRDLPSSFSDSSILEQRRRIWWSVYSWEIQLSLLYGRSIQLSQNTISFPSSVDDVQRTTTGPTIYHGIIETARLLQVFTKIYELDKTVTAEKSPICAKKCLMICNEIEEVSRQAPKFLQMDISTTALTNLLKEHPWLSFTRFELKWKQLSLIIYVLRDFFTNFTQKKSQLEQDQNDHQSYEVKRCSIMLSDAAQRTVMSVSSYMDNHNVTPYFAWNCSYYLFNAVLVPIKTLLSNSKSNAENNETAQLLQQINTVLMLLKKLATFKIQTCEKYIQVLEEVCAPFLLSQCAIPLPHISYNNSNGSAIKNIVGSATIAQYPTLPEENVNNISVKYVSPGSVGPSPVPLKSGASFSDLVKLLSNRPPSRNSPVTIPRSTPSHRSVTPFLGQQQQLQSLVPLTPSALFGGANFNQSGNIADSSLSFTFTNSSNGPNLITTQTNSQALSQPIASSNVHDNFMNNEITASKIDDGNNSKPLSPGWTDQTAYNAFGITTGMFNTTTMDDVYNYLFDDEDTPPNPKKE
human Thyroid hormone Receptor beta (TRb), THRB (gene 7068), sequence (P10828 whole entry, looked up, the tested form may be a part): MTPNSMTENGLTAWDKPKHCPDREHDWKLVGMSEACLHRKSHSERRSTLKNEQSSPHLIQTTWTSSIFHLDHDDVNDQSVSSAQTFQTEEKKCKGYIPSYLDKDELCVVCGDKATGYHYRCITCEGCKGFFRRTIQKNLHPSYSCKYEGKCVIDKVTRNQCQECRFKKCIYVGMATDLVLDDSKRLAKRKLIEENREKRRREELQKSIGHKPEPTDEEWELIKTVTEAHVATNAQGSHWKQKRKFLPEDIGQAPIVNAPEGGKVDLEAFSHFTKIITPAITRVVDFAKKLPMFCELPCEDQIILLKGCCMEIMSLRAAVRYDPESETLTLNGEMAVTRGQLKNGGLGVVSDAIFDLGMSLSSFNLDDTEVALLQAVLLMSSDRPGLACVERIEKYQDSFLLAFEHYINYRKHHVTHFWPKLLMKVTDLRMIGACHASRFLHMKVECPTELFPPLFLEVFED
zebrafish Thyroid Hormone Receptor beta (TRb), thrb (gene 30607), sequence (Q9PVE4 whole entry, looked up, the tested form may be a part): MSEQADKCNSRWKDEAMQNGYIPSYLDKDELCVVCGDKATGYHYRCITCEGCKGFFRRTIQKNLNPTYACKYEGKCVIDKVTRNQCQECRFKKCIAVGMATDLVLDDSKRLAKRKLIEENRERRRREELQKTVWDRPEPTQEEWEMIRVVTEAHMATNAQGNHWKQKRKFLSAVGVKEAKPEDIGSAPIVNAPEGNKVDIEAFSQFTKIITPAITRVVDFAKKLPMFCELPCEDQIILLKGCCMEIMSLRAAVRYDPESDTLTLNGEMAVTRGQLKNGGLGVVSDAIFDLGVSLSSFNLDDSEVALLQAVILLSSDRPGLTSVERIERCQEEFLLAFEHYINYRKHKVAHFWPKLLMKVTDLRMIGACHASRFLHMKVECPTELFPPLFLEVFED
zebrafish Thyroid Hormone Receptor alpha (TRa), thraa (gene 30670), sequence (Q98867 whole entry, looked up, the tested form may be a part): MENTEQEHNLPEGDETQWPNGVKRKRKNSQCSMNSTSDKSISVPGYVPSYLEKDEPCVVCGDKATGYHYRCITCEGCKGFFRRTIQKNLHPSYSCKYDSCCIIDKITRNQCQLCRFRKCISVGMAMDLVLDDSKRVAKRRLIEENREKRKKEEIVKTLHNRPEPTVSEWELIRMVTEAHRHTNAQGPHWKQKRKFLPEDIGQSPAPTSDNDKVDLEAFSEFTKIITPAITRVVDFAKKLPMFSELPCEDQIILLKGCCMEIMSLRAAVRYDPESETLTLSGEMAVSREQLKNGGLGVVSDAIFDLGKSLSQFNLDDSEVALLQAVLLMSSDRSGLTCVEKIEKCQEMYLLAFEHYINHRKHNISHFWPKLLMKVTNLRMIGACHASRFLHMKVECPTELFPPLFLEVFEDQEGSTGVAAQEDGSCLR
human Thyroid hormone Receptor alpha (TRa), THRA (gene 7067), sequence (P10827 whole entry, looked up, the tested form may be a part): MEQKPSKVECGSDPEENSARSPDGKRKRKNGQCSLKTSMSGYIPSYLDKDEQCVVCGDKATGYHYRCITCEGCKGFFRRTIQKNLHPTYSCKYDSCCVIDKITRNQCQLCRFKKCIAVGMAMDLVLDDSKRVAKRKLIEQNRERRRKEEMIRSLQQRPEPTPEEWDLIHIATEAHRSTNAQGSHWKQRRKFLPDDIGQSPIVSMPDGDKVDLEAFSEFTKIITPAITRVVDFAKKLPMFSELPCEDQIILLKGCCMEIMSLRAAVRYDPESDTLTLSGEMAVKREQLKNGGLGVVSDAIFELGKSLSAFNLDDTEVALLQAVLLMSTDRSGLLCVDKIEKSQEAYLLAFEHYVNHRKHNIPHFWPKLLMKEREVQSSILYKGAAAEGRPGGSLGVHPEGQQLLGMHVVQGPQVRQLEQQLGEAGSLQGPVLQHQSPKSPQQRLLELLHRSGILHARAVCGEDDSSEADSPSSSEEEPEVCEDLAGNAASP

COC(=O)c1c(C)cc(O)c(C)c1O
inactive: [1] | [4] | [5] | [9]
active: [2] 8.55 µM and 31.2 µM | [3] 8.13 µM and 12.3 µM | [5] 27.5 µM | [6] 19.8 µM and 28.8 µM | [7] 7.57 µM and 27.3 µM | [8] 12.1 µM and 17.5 µM | [10] 39.7 µM and 71.2 µM | [11] 10.5 µM and 53.7 µM | [12] 27.7 µM and 27.2 µM

O=C(c1ccc(O)cc1)c1ccc(O)cc1O
inactive: [13] | [14] | [15] | [16] | [17] | [18] | [1] | [4] | [20]
active: [2] 3.24 µM | [3] 1.6 µM | [5] 4.75 µM | [6] 3.03 µM | [7] 2.27 µM | [19] 10 µM | [8] 3.84 µM | [10] 3.62 µM | [11] 3.48 µM | [12] 2.54 µM
